Results: ChEMBL document CHEMBL4513135, “CO-ADD screening of IQOG CSIS (Spain) compounds”
In all, about 23,000 compounds went through this assay and about 30 (0.1%) showed an effect of 50% or more. Shown is part of a subset that was picked to be rich in strong results. Potency and affinity values are given separately.

Test system: Pseudomonas aeruginosa
Details: Concentration 32 ug.mL-1; ASSAY_TEST Inhibition of Bacterial Growth; detection method Absorption (OD600); MEDIA CAMHB; plate type 384well; NBS; CORNING #3640; time 18 hr

Structure (SMILES)	Inhibition [%]
CNC(=O)NC1(C(=O)O)CC1c1ccccc1 (configuration not stated)	50.33
N#Cc1cc(C#N)c(N2CCCC2)nc1N1CCCC1	50.45
COC(=O)C1(NC(=O)c2ccccc2)CC1c1ccccc1 (configuration not stated)	23.63
COc1ccc(C=C2N=C(c3ccccc3)SC2=O)cc1	50.12
N#CC1=C(N)Oc2c(ccc3ccccc23)C1c1ccc(O)cc1 (configuration not stated)	17.58
COc1cccc(C2c3c(nc4c(c3N)CCCC4)Oc3ccc4ccccc4c32)c1 (configuration not stated)	38.82
COc1ccc(C=C2N=C(c3ccccc3)OC2=O)cc1	9.34
CC1=NC(=Cc2ccccc2)C(=O)S1	24.56
Nc1c2c(nc3c1c1ccccc1n3Cc1ccccc1)CCCC2	35.2
N#Cc1cc(C#N)c(N2CCCC2)nc1N	9.99
C#CCN(C)Cc1cc2cc(OCCCCC3CCN(Cc4ccccc4)CC3)ccc2n1C.Cl	51.07
C#CCN(C)Cc1cc2cc(OCCC3CCN(Cc4ccccc4)CC3)ccc2n1C.Cl	5.95
CCOC(=O)/C(C#N)=C\c1ccc([N+](=O)[O-])cc1	5.37
CC(C)NNC(=O)Cc1c[nH]c2ccccc12	53.17
CCCC(C)NNC(=O)Cc1c[nH]c2ccccc12 (configuration not stated)	22.46
O=C(Cc1c[nH]c2ccccc12)NNCc1ccccc1	23.11
CNC(=O)c1c(Cl)c2cc(OCc3ccccc3)ccc2n1C	34.06
COc1ccc(C2c3c(nc4c(c3N)CCCC4)Oc3ccc4ccccc4c32)cc1 (configuration not stated)	16.04
Cl.N#Cc1cc(C#N)c(N2CCCC2)nc1Cl	9.12
CN(N=O)C(=O)NC1(C(=O)O)CC1c1ccccc1 (configuration not stated)	47.22
C#CCN(C)Cc1cc2cc(OCCCCC3CCN(Cc4ccccc4)CC3)ccc2n1C	12.81
COc1ccc2cc(C3C(C(C)=O)=C(C)Oc4nc5c(c(N)c43)CCC5)c(Cl)nc2c1 (configuration not stated)	8.84
